# Source: PubChem BioAssay
# Molecular target: Torsin-1A-interacting protein 2 (Homo sapiens) (UniProt Q8NFQ8)
# Experiment: LULL1 binders on small-molecule microarray, primary screen, cell lysate, human LULL1 lysate, 635/667 nm fluorescence (AID 1092);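 note: probe is lysate of COS7 cells overexpressing human LULL1; score merges per-feature 667 nm fluorescence with signal-to-noise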
# Conditions: hLULL1 lysate binding, 635 nm fluorescence, higher = more signal
# Torsin-1A-interacting protein 2 (Homo sapiens), sequence (Q8NFQ8 whole entry, looked up): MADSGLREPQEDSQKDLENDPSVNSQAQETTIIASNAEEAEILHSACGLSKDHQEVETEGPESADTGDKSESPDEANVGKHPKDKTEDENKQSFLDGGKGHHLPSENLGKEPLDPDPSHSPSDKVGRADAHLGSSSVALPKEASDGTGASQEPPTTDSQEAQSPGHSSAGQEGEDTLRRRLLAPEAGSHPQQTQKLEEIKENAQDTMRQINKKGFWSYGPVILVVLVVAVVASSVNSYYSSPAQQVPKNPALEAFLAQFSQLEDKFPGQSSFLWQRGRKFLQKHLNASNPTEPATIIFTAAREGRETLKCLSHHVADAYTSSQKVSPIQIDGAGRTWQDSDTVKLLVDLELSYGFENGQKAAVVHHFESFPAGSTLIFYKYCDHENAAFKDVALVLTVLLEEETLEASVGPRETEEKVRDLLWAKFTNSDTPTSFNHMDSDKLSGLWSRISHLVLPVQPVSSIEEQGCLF
row,SMILES,composite z-score
1,COc1ccc(C#Cc2ccc3c(c2)[C@]2(C(=O)N3)[C@H](c3ccc(O)cc3)N3[C@H](c4ccccc4)[C@H](c4ccccc4)OC(=O)[C@H]3[C@@H]2C(=O)Nc2nc3ccccc3s2)cc1,3.07
2,CCOc1cc(C(O)C2C=CC3C(=O)NC(=O)C3N2Nc2ccc(Cl)cc2Cl)ccc1O (stereo not given),0.0486
3,Cc1ccc(S[C@]2(C(=O)NCC(F)(F)F)CC(=O)N(Cc3cc(C(F)(F)F)cc(C(F)(F)F)c3)[C@@H]2c2ccc(CO)cc2I)cc1,-0.0923
4,C=CCC(OC(C)=O)[C@@H]1[C@@H](N(Cc2cc3ccccc3o2)C(=O)Cc2ccc(F)cc2)c2cc(OCCCO)ccc2N1C(=O)Cc1ccc2ccccc2c1 (stereo not given in full),0.426
5,CO[C@H]1O[C@H](CO)[C@@H](OC(=O)Nc2ccccc2)[C@H](OC(=O)c2cc3ccccc3[nH]2)[C@H]1OC(=O)c1cc2ccccc2[nH]1,0.87
